From PubChem BioAssay (NCI) come the findings set out here.

About 83,000 compounds went through this panel and 20% of them were active in at least one assay; those are over-represented in the sample as a whole.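 Negative percent growth values reflect cell death: -40 means 40% of the cells present at the start died, and -100 means all died.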 Unmarked numbers belong to inactive results. Activity calls are given as the source filed them. Rule for the calls: active = growth percent below 10; inactive = the rest.

Assay in all cases: NCI-60 one-dose screen, 48 h (100 = growth as untreated, 0 = no growth, -100 = all killed)
Common to all, as to conditions: 10 µM unless noted

Assay [1] relates to HCT-15 colon.
Assay [2] relates to HT29 colon.
Assay [3] relates to SNB-19 CNS.
Assay [4] has as its system U251 CNS.
Assay [5] deals with PC-3 prostate.
For assay [6], the system named is SK-MEL-5 melanoma.
Assay [7] deals with UACC-62 melanoma.
The subject of assay [8] is LOX IMVI melanoma.
Assay [9] concerns SK-MEL-28 melanoma.
The test system of assay [10] is SK-MEL-2 melanoma.
Assay [11] relates to EKVX NSCLC.
Assay [12] has as its system SN12C renal.
Assay [13] concerns UO-31 renal.
Assay [14] concerns TK-10 renal.
Assay [15] relates to ACHN renal.
The subject of assay [16] is CAKI-1 renal.
Assay [17] concerns CCRF-CEM leukemia.
The test system of assay [18] is MOLT-4 leukemia.
Assay [19] has as its system SNB-75 CNS.
In assay [20] the test system is A498 renal.

Regarding `COc1ccc2nc(NC(=O)CN3CCn4c(nnc4C(F)(F)F)C3)sc2c1`, the growth in [1] is 93.3%; in assay [2] it was 98.4%; in assay [3], 90.5%; in assay [4], 91.6%; in assay [5], 98.6%; in assay [6], 79.2%. Further, the growth was 83.9% in assay [7]; 96.6% in [8]; 102% in assay [9]; 106% in [10]; 73.1% in assay [11]; 92.2% in assay [12]. The growth in [13] is 80.6%; in [14], 97.5%; in assay [15], 90.7%; in assay [16], 77.7%; in assay [17], 86.5%; in assay [18], 95.8%.

Regarding `Cc1ccc(-c2c3c(N)nc(-c4ccncc4)nc3nc3c2c(C)nn3-c2ccccc2)cc1`, the growth in assay [1] is 45%; in assay [2], 21.8%; in assay [19], 22.5%; in [3], 88.4%; in [5] it was 62.8%; in assay [6], 55.3%. For the same compound, the growth is 58.3% in assay [7]; 30.4% in [9]; -7.11% (active) in [10]; 26.8% in [12]; 93.4% in assay [13]; 12.3% in [14]. For the same compound, the growth in assay [15] is 53.2%; in assay [16], 72.5%; in assay [20], 82.7%; in assay [18], 65.3%.

`[N-]=[N+]=NCc1cccc(/C(O)=C/C(=O)C(=O)O)c1`: the growth in [1] is 113%; in [2], 83.9%; in assay [19] it was 73.6%; in assay [3] it was 101%; in assay [5], 97.3%; in assay [6], 106%. The growth in assay [8] is 92.6%; in assay [9], 82.1%; in assay [10], 72.8%; in assay [11] it was 120%; in assay [12] it was 90.4%; in [14] it was 107%. For the same compound, the growth in [15] is 107%; in assay [16], 131%; in assay [20] it was 108%; in assay [17] it was 75.2%; in assay [18], -100% (active).

For the compound `c1ccc(-c2nc(Nc3nccnn3)c3ccccc3n2)cc1`, the growth is 98.2% in assay [1]; 98.8% in assay [2]; 93.6% in [3]; 92.9% in assay [4]; 101% in assay [5]; 99.1% in assay [6]. The growth in [7] is 87.8%; in [8], 96%; in assay [9] it was 103%; in assay [10] it was 112%; in assay [11], 88.4%; in assay [12], 96.7%. For the same compound, the growth is 89.8% in assay [13]; 155% in assay [14]; 103% in assay [15]; 84.9% in assay [16]; 93.2% in [17]; 100% in [18].

For `O=C(Nc1ccccc1OC(=O)c1ccccc1)c1ccccc1`, the growth was 88.5% in assay [1]; 101% in [19]; 87.4% in assay [3]; 47% in assay [4]; 88.5% in assay [5]; 97.4% in [6]. The growth in assay [7] was 82.6%; in assay [8] it was 60.1%; in assay [9], 118%; in assay [10] it was 83.1%; in assay [11], 110%; in assay [12], 69.6%. In addition, the growth in assay [13] was 77.4%; in assay [14] it was 101%; in assay [15] it was 98.9%; in [16], 91.5%; in assay [20], 81.4%; in [17] it was 27.1%. Besides, the growth in assay [18] is 26.2%.

On to `CCCCCc1c(C)[nH]c(/C=C2\N=C(c3ccc[nH]3)C=C2OCc2ccccc2)c1C`, for which the growth is -60% [100 µM] (active) in assay [1]; -78.1% [100 µM] (active) in [19]; -92.8% [100 µM] (active) in [3]; -93.7% [100 µM] (active) in [4]; -69.5% [100 µM] (active) in assay [5]; -66.9% [100 µM] (active) in [6]. Further, the growth in assay [7] is -92.7% [100 µM] (active); in assay [8] it was -62.6% [100 µM] (active); in assay [9] it was -89.8% [100 µM] (active); in [10] it was -75% [100 µM] (active); in [12] it was -77% [100 µM] (active); in assay [13], -93.6% [100 µM] (active). Besides, the growth in [14] was -81.3% [100 µM] (active); in assay [15], -91.5% [100 µM] (active); in [16], -74.4% [100 µM] (active); in [20], -79.2% [100 µM] (active); in assay [18], -57.8% [100 µM] (active).

With `COc1ccc(C(=O)/C=C/c2ccc(C)cc2)cc1OC`, the growth in assay [1] is 46.9%; in assay [19], 64.9%; in assay [3], 70.3%; in assay [4], 27.7%; in [5], 51%; in assay [6], 74%. The growth in [7] is 68.1%; in [8] it was 48.6%; in assay [9], 87.4%; in assay [11], 93%; in assay [12], 75.7%; in assay [13], -12% (active). Further, the growth in assay [14] was 114%; in assay [15], 86.2%; in assay [20], 80.7%; in [17] it was 23.4%; in [18] it was 52.1%.

On to `Cc1ccc2nc(-c3ccc(N(C)C)c(Br)c3)cn2c1`, for which the growth in assay [1] is 33.9%; in assay [19] it was 103%; in assay [3] it was 99.4%; in [4] it was 49.1%; in assay [5] it was 53.7%; in assay [6] it was 77.9%. In addition, the growth was 66.6% in assay [7]; 56.3% in assay [8]; 93.3% in assay [9]; 94.3% in assay [10]; 79.5% in assay [11]; 94.8% in assay [12]. The growth is 146% in assay [14]; 95.6% in assay [15]; 126% in [16]; 118% in assay [20]; 28.6% in assay [18].

As for `O=C(CN1CCN(c2ccc(Cl)cc2)CC1)N1CCN(c2nnc(-c3ccc(Cl)cc3)c(-c3ccc(Cl)cc3)n2)CC1`, the growth in assay [1] was 59%; in assay [19], 75.6%; in assay [3] it was 78%; in assay [4], 74.2%; in assay [5], 30.5%; in assay [6], 58.2%. In addition, the growth in assay [7] was 69.9%; in [8], 51.8%; in assay [9], 93.6%; in assay [11] it was 71.2%; in [12], 75.5%; in assay [13] it was 37.9%. For the same compound, the growth in assay [14] was 102%; in assay [15], 68.5%; in assay [16] it was 168%; in assay [20] it was 56.9%; in assay [17] it was 10.4%; in [18], -40.9% (active).
